Screens (PubChem)
This is a sample that favours compounds with a hit; in the whole collection about 1.1% have one here.
CXXC DNA block – inhibitors of human MLL CXXC domain-DNA interaction | Potency, µM (series often up to 115 µM), for inactives: at the highest dose activity change, negative = inhibition, hits mostly inhibitors | Q03164 | AID 2662 | 0.037% of 290,000 active | MLL-CXXC / FITC-HOXA9 DNA fluorescence polarization; active = well fitted inhibition curve with a large enough effect in the polarisation, with a control signal flat, not every such curve was filed as active; inconclusive = small, poorly fitted or top-dose-only effect, or effect the other way, or a change in a side signal; inactive = no such curve, though single readings can be large or run the other way; the % refers to the polarisation; also: potency is read from the fitted curve at half-maximal effect
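Purified MLL-CXXC (added from a 7 uM solution) was preincubated 5 min at ambient with pinned compounds in 50 mM Tris-HCl pH 7.5, 50 mM NaCl, 1 mM DTT, 0.05% BSA. Fluorescein-labeled HOX-A9 DNA (50 nM solution) followed, 30 min, then polarization read.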
KCNH2 3.1 block – KCNH2 3.1 (human) potassium channel inhibition. U2OS KCNH2 3.1, thallium flux FluxOr; stronger effect = lower value. activity change, % (tested at about 1.8 µM). 0.95% of 340,000 active. AID 720553;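 active = maximum activity change below -70%; inconclusive = maximum activity change from -70% to -50%; inactive = maximum activity change above -50%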;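 also: thallium influx rate constant from kinetic fluorescence after stimulation buffer; % is scaled to controls: 0 for no effect and ±100 for the full control effect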
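Measured as rate of thallium-driven FluxOr signal in transduced U2OS cells carrying the 3.1 channel, read kinetically for 2 min upon stimulation; values are rate constants scaled to DMSO control wells.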
Menin MLL FP FL – displaces fluorescein MLL peptide from human menin. Fluorescence polarization, fluorescein-MLL peptide displacement from menin. FP activity change, % at 61.4 µM. 290,000 tested, under 10 active; active = well fitted curve in the direction sought with a large enough effect in the polarisation, not every such curve was filed as active; inconclusive = small, poorly fitted or top-dose-only effect, or effect the other way, or a change in a side signal; inactive = no such curve, though single readings can be large or run the other way; the % refers to the polarisation; also: % of control where 0% means no effect
Menin MLL FP TR – displaces Texas Red mutant MLL peptide from human menin. AID 1768. Menin + Texas Red MLL mutant peptide, fluorescence polarization. 0.23% of 270,000 active. Potency, µM (series often up to 61.6 µM), for inactives: at the highest dose FP activity change, negative = inhibition, most hits filed as inhibitors. O00255; active = well fitted inhibition curve with a large enough effect in the polarisation, with a control signal flat, not every such curve was filed as active; inconclusive = small, poorly fitted or top-dose-only effect, or effect the other way, or a change in a side signal; inactive = no such curve, though single readings can be large or run the other way; the % refers to the polarisation; also: potency is read from the fitted curve at half-maximal effect; % of control where 0% means no effect
hERG WT inh – blocks the wildtype human KCNH2 potassium channel; U2OS, BacMam KCNH2, thallium flux FluxOr; stronger effect = lower value; activity change, % at 1.84 µM; 0.37% of 340,000 active; AID 720551;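 active = maximum activity change below -70%; inconclusive = maximum activity change between -70% and -50%; inactive = maximum activity change above -50%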; also: % is scaled to controls: 0 for no effect and ±100 for the full control effect
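U2OS cells were transduced with wild-type KCNH2 virus (2.03 x 10^8 / mL) for 4 h at room temperature, then cultured overnight at 37 C. Thallium flux was read with FluxOr dye. Rate constants were normalized to DMSO controls.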
Starred values were filed as active, the others as inactive; ? = inconclusive; nt = not tested or not shown; [ ] = another dose, or the depositor's remark.

SMILES | CXXC DNA block | KCNH2 3.1 block | Menin MLL FP FL | Menin MLL FP TR | hERG WT inh
O=C(CN1C(=O)NC(c2ccccc2)(c2ccccc2)C1=O)N1CCN(c2ccc(F)cc2)CC1 | nt | ? | nt | nt | 13.3
O=C(CCCCCNC(=O)N1CCn2c1nc1ccccc12)NCc1ccccc1 | -6.5% | 2.0 | -11.7 | ? | 0.7
CCC(CC)=NNc1cccc([N+](=O)[O-])c1 | 10.5% | 14.7 | 1.8 | 8.7% | -0.6
Cc1cc(OCCN2CCC(Cc3ccccc3)CC2)ccc1[N+](=O)[O-] | 26.4% | -71.0* | 0.7 | ? | -0.5
CCN1C(=NCCc2ccc([N+](=O)[O-])cc2)N[C@@H](c2ccccc2)[C@H](C(=O)OC)[C@H]1C | 7.8% | -93.2* | -7.2 | -6.7% | -19.3
CN1C(=O)C(C)(C)N(C(=O)c2cccc([N+](=O)[O-])c2)c2ccccc21 | -1.1% | -99.5* | 0.2 | 1.6% | -0.2
CC(/C=N/NC(=O)c1ccc(Br)cc1)=C\c1ccccc1 | 33.9% | ? | 0.5 | 2.3% | -4.9
CCOC(=O)c1c(C)nc2sccn12 | -15.3% | -95.0* | 4.2 | 0.6% | 11.9
COc1ccc(NC(=O)COc2ccc(/C=N/NC(=O)c3cccnc3)cc2OC)cc1 | 0.0% | 5.4 | 8.2 | 5.0% | -0.8
CCOc1ccc2nc(NC(=O)CSc3nc4ccccc4c(=O)n3Cc3ccco3)sc2c1 | 37.0% | -96.9* | 1.6 | ? | ?
N#Cc1ccc(N2C(=O)[C@@H]3C(C(=O)c4ccc5ccccc5n4)=NN[C@@H]3C2=O)cc1 | 0.8% | 0.5 | 6.2 | 9.6% | -97.6*
CCc1ccc(NC(=O)[C@H](NC(=O)[C@@H]2Cc3ccccc3CN2)c2ccccc2)cc1 | 25.6% | 14.4 | nt | nt | -88.2*
Cc1c(C)n(C)c2ccc(C(=O)NCCCN3CCCC3)cc12 | 2.7% | -97.0* | -1.5 | -21.3% | 7.8
O=S(=O)(c1ccc(Cl)nc1)N1CCc2ccccc21 | -1.4% | -22.1 | 1.6 | nt | -110.7*
COc1ccc2cc3cc(C(=O)NCCCN4CCOCC4)oc3nc2c1 | -9.3% | 8.0 | 3.0 | 28.2µM* | -2.6
COc1ccc(-c2nc(-c3ccc(NC(=O)c4ccncc4)cc3)no2)cc1OC | -1.7% | -5.7 | 0.1 | 14.1% | -8.4
COc1cccc(C(=O)NCCCN2CCN(CCCNC(=O)c3cccc(OC)c3)CC2)c1 | 0.3% | -76.0* | 10.2 | -4.4% | ?
O=C(C1CCCN1S(=O)(=O)c1cccc2nsnc12)N1CCN(c2ccc(F)cc2)CC1 (stereo not drawn) | 9.3% | -73.6* | nt | nt | 35.5
Cc1ccc(S(=O)(=O)Nc2ccc3c(c2)nc(CCN2CCCCC2)n3C)cc1 | 12.3% | ? | -1.0 | nt | 22.1
COc1ccc(C[C@H]2CN3C(=NC[C@H]3Cc3ccccc3)N2CCNC(=O)CCC2CCCCC2)cc1 | -25.6% | ? | 0.6 | ? | -107.2*
CCCNC(=O)c1csc2c1CCCCC2 | 1.8% | -78.0* | -1.0 | nt | 0.2
Cc1ccc(S(=O)(=O)N2CCN(CC(=O)N/N=C\c3ccncc3)CC2)cc1 | -4.3% | -1.8 | 2.0 | nt | -1.7
O=C1/C(=N\S(=O)(=O)c2cccs2)C([n+]2ccc(CCCc3ccccc3)cc2)=C([O-])c2ccccc21 | -28.6% | -3.4 | -18.8 | nt | 15.9
CCN(CC(=O)NCCc1ccc(S(N)(=O)=O)cc1)Cc1ccccc1 | 19.3% | -74.4* | nt | nt | 7.6
Cc1ccc(-n2ncc3c2CC(C)(C)CC3NC(=O)CCc2cccnc2)cc1 (stereo not drawn) | 10.8% | nt | nt | nt | -11.9
SMILES | CXXC DNA block | KCNH2 3.1 block | Menin MLL FP FL | Menin MLL FP TR | hERG WT inh
O=C(NC(c1ccccc1)c1ccccc1)c1cccc(S(=O)(=O)NCc2ccccc2)c1 | 6.2% | -70.9* | -2.8 | 1.8% | -28.1
Cc1noc(C)c1-c1cncnc1NCc1ccccc1 | nt | nt | 0.8 | -5.3% | nt
O=C(COC(=O)CC(c1ccccc1)c1ccccc1)NCc1ccccc1 | -0.4% | -2.7 | 4.7 | -9.2% | 2.9
CCOC(=O)C(C)Sc1nc2c(c(=O)[nH]c(=O)n2C)n1Cc1ccc(Cl)cc1 (stereo not drawn) | 0.5% | -91.3* | 1.1 | -13.3% | ?
Cc1ccc(CNC(=O)c2cc(-c3ccccc3)n(Cc3cc(C)no3)n2)cc1 | nt | 3.5 | nt | nt | 5.2
COc1ccc(CNC(=O)C2CC(=O)N(C3CCCC3)C2)cc1 (stereo not drawn) | -3.2% | 5.8 | nt | nt | 5.8
CCCc1ccc2oc(C(=O)N3CCN(C4CCS(=O)(=O)C4)CC3)c(C)c2c1 (stereo not drawn) | 31.6% | 3.3 | nt | nt | 0.2
CCCCOc1ccc(C(=O)Nc2ccc3c(c2)C(=O)NC3=O)cc1 | 34.2% | 16.2 | 1.1 | ? | -19.4
COc1ccc2cc(C3CC(c4ccco4)=NN3S(=O)(=O)c3ccccc3)c(Cl)nc2c1 (stereo not drawn) | 2.9% | -83.4* | 12.4 | -2.8% | -7.7
CO[C@H]1COC(=O)[C@H]2CCCN2C(=O)[C@@H](C)COC(=O)C/C=C\[C@@H]1C | nt | nt | -4.0[11.7 µM] | -1.7%[11.7 µM] | nt
CCC(CO)Oc1cc(NC(=O)c2ccccc2Cl)c2ncn(C(C)C)c2c1 (stereo not drawn) | nt | 19.3 | nt | nt | -6.8
O=C(OCc1ccc([N+](=O)[O-])cc1)c1cc([N+](=O)[O-])ccc1N1CCOCC1 | nt | -88.9* | nt | nt | -105.8*
Oc1ccc(Cl)cc1CNc1cnc2ccccc2c1 | 10.5% | 30.8 | 0.6 | 57.2% | -223.6*
Cc1nc(-c2ccccc2)sc1C(=O)O | 6.2% | 8.4 | 0.3 | -7.9% | -3.8
O=c1cc(N2CCCCC2)c(-c2ccccc2)nn1Cc1ccc(Cl)cc1 | 1.5% | -94.5* | 3.8 | -12.9% | -7.6
Nn1c(SCC(=O)Nc2ccc(F)c(F)c2)nnc1C1CCCCC1 | 3.3% | 40.6 | 3.2 | -8.4% | 3.3
CCOc1ccc(CN2CCN(c3ncnc4scc(-c5ccccc5)c34)CC2)cc1 | -0.5% | -116.1* | -1.2 | ? | -141.4*
CCCCOc1ccc(C(=O)N/C(=C\c2cccc([N+](=O)[O-])c2)C(=O)OCc2ccco2)cc1 | -15.4% | -75.5* | 0.8 | 5.8% | -28.4
CN1C(=O)[C@H]2[C@@H](c3ccccc3)N[C@]3(CCCN(Cc4ccc(F)cc4)C3=O)[C@H]2C1=O | nt | -15.4 | nt | nt | 5.1
Cc1cc(NC(=O)CCCN2C(=O)c3cccnc3C2=O)no1 | -6.2% | 10.2 | 2.1 | 9.7% | -8.4
COc1ccccc1Cc1nnnn1CC(=O)O | 4.8% | -91.8* | 0.0 | 7.4% | 0.1
CCCCOc1ccc(C(=O)N/C(=C\c2ccc(OC)cc2)C(=O)OCc2ccco2)cc1 | 12.0% | 0.7 | 0.8 | -21.3% | -10.9
